This is part of a sample that, as a whole, favours compounds with a hit. Of some 79,000 tested, about 15% had one in any assay. A number with no mark means an inactive call. The source made the active and inactive calls. Cut-off read from the data, not from the text of the source: active = growth inhibition above about 70%; inactive = the rest.
Legend:
[1] = NCI Yeast Anticancer Drug Screen. Data for the rad50 strain (AID 155);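 note: 0% = growth of vehicle-only cultures of the same strain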; conditions: S. cerevisiae rad50 strain growth inhibition; at 50.0 µM; stronger effect = higher value
Summary of the method: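 A DNA repair-deficient yeast mutant serves as the test organism; compound-induced growth inhibition is calculated against vehicle-treated cells.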

[2] = NCI Yeast Anticancer Drug Screen. Data for the mec2-1 strain (AID 157); conditions: S. cerevisiae mec2-1 strain, at 50.0 µM, stronger effect = higher value
Summary of the method: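 Vehicle-treated cultures served as reference for growth inhibition of compound-exposed mec2-1 yeast.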

[3] = NCI Yeast Anticancer Drug Screen. Data for the sgs1 mgt1 strain (AID 161);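 note: 0% = growth of cultures given vehicle only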; conditions: S. cerevisiae sgs1 mgt1 strain, at 50.0 µM, stronger effect = higher value
Summary of the method: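 Inhibition of yeast growth, normalised to vehicle-treated controls, is reported for a strain bearing genetic alterations in DNA damage repair.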

[4] = NCI Yeast Anticancer Drug Screen. Data for the cln2 rad14 strain (AID 165);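 note: 0% = growth equal to vehicle treated cultures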; conditions: S. cerevisiae cln2 rad14 strain, at 50.0 µM, stronger effect = higher value
Summary of the method: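 Each compound was tested on cln2 rad14 yeast. Inhibition of growth was calculated against vehicle-exposed controls.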

[5] = NCI Yeast Anticancer Drug Screen. Data for the bub3 strain (AID 167); conditions: S. cerevisiae bub3 mutant strain, at 50.0 µM, stronger effect = higher value
Summary of the method: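 Inhibition values come from growth of compound-treated mutant yeast normalised to vehicle-treated controls.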

[6] = NCI Yeast Anticancer Drug Screen. Data for the mlh1 rad18 strain (AID 175); conditions: S. cerevisiae mlh1 rad18 strain growth inhibition; at 50.0 µM; stronger effect = higher value
Summary of the method: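 Vehicle-treated cultures served as the reference for growth inhibition in a yeast strain carrying DNA damage repair alterations exposed to each compound.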

Compound	growth inhibition [1]	growth inhibition [2]	growth inhibition [3]	growth inhibition [4]	growth inhibition [5]	growth inhibition [6]
CCCCCC(=O)C#Cc1ccccc1	24.1%	11.1%	11.7%	-7.25%	-4.9%	20.4%
CC1OC(OC2C(O)CC(OC3C(O)CC(OC4CCC5(C)C(CCC6C5CCC5(C)C(C7=CC(=O)OC7)CCC65O)C4)OC3C)OC2C)CC(O)C1O (stereo not drawn)	7.6%	2.4%	-17.5%	16.8%	6.65%	27.2%
O=C1c2ccccc2C(=O)N1CNc1cccc(NCN2C(=O)c3ccccc3C2=O)c1	-3.9%	-11.7%	-9.75%	16.1%	1.2%	-2.15%
Nc1nc(N)c2nc(C(=O)O)c(C(=O)O)nc2n1	-20.6%	-8.2%	-11.5%	-15.8%	-19%	-4.2%
Cn1nnc(CCCl)n1	-5.35%	-5.1%	-8.15%	-36.9%	16.8%	5.5%
CCOc1cccc(N)c1	-69.2%	-20.7%	-55.5%	-51%	-41.7%	-80.2%
COc1cc2nncc(Sc3cnnc4ccccc34)c2cc1OC	19.1%	29.6%	18.6%	13.3%	36%	35.6%
O=C1OC(c2ccc(Cl)cc2)=N/C1=C\c1ccc(Cl)c(Cl)c1	35.7%	19.1%	59.4%	19.2%	38.5%	31.7%
COc1ccc(/C=C2\CN(C)Cc3c2nc(N)nc3-c2ccc(OC)cc2)cc1	2.05%	-13.1%	5.2%	38.1%	-5.5%	5.75%
COC(=O)c1sc(=O)n(-c2ccccc2)c1SCc1ccccc1	25.4%	-5.15%	60%	12.9%	30.8%	18.8%
Cc1ccc2nc(C(O)C(O)C(O)CO)[nH]c2c1 (stereo not drawn)	-11.3%	-14.9%	10.7%	-11.6%	-25.7%	-12.7%
Cc1ccsc1/C=N/Nc1nc2ccccc2s1	1.7%	-1.5%	13.7%	9.2%	-2.15%	11.3%
CCCCCCCCC(=O)Nc1nc2nc[nH]c2c(=O)[nH]1	-9.65%	-33.2%	-15.3%	-30.1%	-14.3%	-5.45%
O=C(Cn1cc[n+](CC(=O)c2ccccc2)c1)c1ccccc1	-5.45%	4.7%	-4%	-36.6%	6.05%	63.4%
Cc1ccc(C(C)C)nc1	17.1%	18.5%	19.1%	25.2%	22.5%	26.7%
NC(=Nc1ccccc1)c1ccc(Cl)cc1	66.2%	96.5% (active)	45.4%	97.2% (active)	98.6% (active)	87.7% (active)
COC(=O)CN1C(=O)OC(c2ccccc2)C1=O (stereo not drawn)	-0.4%	1.15%	-4.1%	8.15%	-3.85%	-13.4%
c1cc[n+](CC[n+]2ccccn2)nc1	11.7%	22%	7.65%	16.4%	45.6%	46.1%
O=C1CSC(c2ccc([N+](=O)[O-])cc2)N1c1nc(-c2ccc3c(c2)CCCC3)cs1 (stereo not drawn)	32.1%	2.85%	21.1%	9.3%	1%	31.5%

Compound	growth inhibition [1]	growth inhibition [2]	growth inhibition [3]	growth inhibition [4]	growth inhibition [5]	growth inhibition [6]
COc1ccc(C2N3CCCCC3[C@@H]3c4[nH]c5ccccc5c4CCN23)c(OC)c1 (stereo partly drawn)	-30.2%	-24.4%	-26.6%	6.1%	-5.3%	-9.65%
CCCC(O)CO (stereo not drawn)	5.55%	1.9%	0.15%	-0.6%	-0.5%	40.2%
CCN(CC)CC(O)c1cccc2cc(Cl)ccc12 (stereo not drawn)	-3.25%	-8.85%	28%	-15.2%	-2.55%	-14%
COc1ccc(OC)c2c(=O)cc(C)oc12	-15.7%	-7.8%	-16.3%	-3.4%	-7.65%	-10.4%
Cc1c(/C=N/N(C)C)oc2c1cc(O)c1ncccc12	2.95%	-4.4%	20.4%	-1.9%	4.65%	2.35%
CN(C)Cc1cc(C(=O)c2ccccc2)c(O)cc1O	-38.4%	-4.05%	-0.9%	-23.6%	-2.05%	13.2%
C[C@@H]1C[C@H]2[C@@H]3CCC4=CC(=O)C=C[C@]4(C)[C@@]3(F)[C@@H](O)C[C@]2(C)[C@@]1(O)C(=O)CO	11.8%	-22.3%	-16.2%	3.45%	-5.1%	28.1%
C=C(CC[C@@H](C)[C@H]1CC[C@@]2(C)C3=C(CC[C@]12C)[C@@]1(C)CC[C@H](O)[C@@H](C)C1CC3)C(C)C (stereo partly drawn)	10.4%	2.8%	45.2%	37.8%	14.6%	71.5% (active)
CNC(=O)SC1=NS(=O)(=O)c2ccc(Cl)cc2N1	18.6%	19.5%	33.4%	23.1%	17.6%	42.5%
CC1CCCCC12COC(O)CO2 (stereo not drawn)	-22.5%	-23.4%	-19.1%	-11.7%	-24.1%	-31.9%
Cc1cc2c(cc1C)-c1nn(-c3ccccc3)c(-c3ccc(Cl)cc3)c1CCO2	27.2%	1.35%	-1.75%	17.9%	-6.2%	3.65%
O=C1c2ccccc2C(=O)N1C1(C(=O)NC2(C(=O)O)CCCC2)CCCC1	-2.5%	-7.8%	-37.8%	2.6%	-38.1%	-8.6%
CC(C)(C)N=C1CC(C)(C)c2ccccc2C(=Nc2ccccc2)S1	23.2%	9.55%	24.8%	24.1%	8.3%	15.3%
O=C(c1ccccc1)c1cccs1	-19.3%	-1.9%	-12.7%	-45.6%	-14.5%	-17.9%
O=C1NC2(CCCCC2)C(=O)N1CCN1C(=O)NC2(CCCCC2)C1=O	6.7%	4.2%	-1.8%	8.85%	-14.3%	-10.5%
O=C(O)C1CC1(c1ccccc1)c1ccccc1 (stereo not drawn)	18.6%	4.65%	-1.05%	-24.8%	-12.2%	15.8%
CCCCCCCCCCNC(=O)CCC(NC(=O)c1ccc(N(C)Cc2cnc3nc(N)nc(N)c3n2)cc1)C(=O)NCCCCCCCCCC (stereo not drawn)	5.7%	3.35%	-4.15%	6.1%	-13.2%	-3.65%
Cc1cc(S(=O)(=O)O)cc(C(C)(C)C)c1O	-15.6%	-11.4%	6.3%	6.25%	-2.45%	-20.6%
CC1(C)[C@H](C(=O)O)CC[C@]1(C)C(=O)O	9.9%	-13.1%	1.05%	19.2%	-0.7%	11.4%

Reference: PubChem BioAssay (NCI)
